# Reference: the supplement of paper PMC9262897, “Low-cost anti-mycobacterial drug discovery using engineered E. coli” (Nature Communications, 2022)
# Structures can show the parent of a compound that is named as a salt. ± gives the standard deviation of the averaged measurements.
# What was measured:
# Assay in all cases: growth (OD600 after 10 h); higher = more growth (less inhibition)
# [1] = test system: E. coli TESEC Alr+ wild-type control; conditions: compound 0.1 mM; raw OD600 reference: median of DMSO wells 0.241, cell-free background 0.041
# Method: (§1)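 TESEC Mtb Alr E. coli, or the Alr+ wild-type control, in 384-well plates with Prestwick library compounds at 0.1 mM and 1% DMSO, across arabinose induction levels of 1E3 to 1E7 nM. Growth is read as OD600 after 10 h at 37 °C in triplicate biological replicates.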
# E. coli TESEC Mtb Alr [2] = conditions: compound 0.1 mM
# Method: as §1
# E. coli TESEC Mtb Asd = conditions: compound 0.1 mM
# Method: (§2)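 TESEC E. coli strains in which the native enzyme is deleted and replaced by arabinose-inducible Mtb Asd, DapB, CysH or TrpD, each grown in its selective medium. Strains were screened against the Prestwick library at 0.1 mM and 1% DMSO in 384-well format at low and high arabinose induction. Growth is read as OD600 after 10 h in triplicate.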
# E. coli TESEC Mtb DapB = conditions: compound 0.1 mM
# Method: as §2
# E. coli TESEC Mtb Alr [3] = conditions: compound 0.1 mM; remark: listed apart in the source
# Method: (§3)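 TESEC Mtb Alr E. coli (ΔaraC ΔtolC ΔentC Δalr ΔdadX, arabinose-inducible Mtb Alr) or the Alr+ wild-type control strain, grown in defined M9-fructose medium without D-alanine in 96-well plates with Prestwick library compounds at 0.1 mM and 1% DMSO. Low Alr induction is 0.1 µM arabinose and high induction is 10 mM arabinose.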
# [4] = test system: E. coli TESEC Alr+ wild-type control; conditions: compound 0.1 mM; raw OD600 reference: median of DMSO wells 0.49, cell-free background 0.052
# Method: as §3
# [5] = arabinose 1000 nM, raw OD600 reference: median of DMSO wells 0.294, cell-free background 0.041
# [6] = arabinose 10000 nM, raw OD600 reference: median of DMSO wells 0.264, cell-free background 0.041
# [7] = arabinose 100000 nM, raw OD600 reference: median of DMSO wells 0.201, cell-free background 0.041
# [8] = arabinose 1000000 nM, raw OD600 reference: median of DMSO wells 0.193, cell-free background 0.041
# [9] = arabinose 10000000 nM, raw OD600 reference: median of DMSO wells 0.146, cell-free background 0.041
# [10] = arabinose induction (level): High, raw OD600 reference: median of DMSO wells 0.331, cell-free background 0.041
# [11] = arabinose induction (level): Low, raw OD600 reference: median of DMSO wells 0.417, cell-free background 0.041
# [12] = arabinose induction (level): High, raw OD600 reference: median of DMSO wells […], cell-free background 0.041
# [13] = arabinose induction (level): Low, raw OD600 reference: median of DMSO wells 0.227, cell-free background 0.041
# [14] = arabinose 100 nM, raw OD600 reference: median of DMSO wells 0.413, cell-free background 0.052
# [15] = arabinose 10000000 nM, raw OD600 reference: median of DMSO wells […], cell-free background 0.052
Compound,growth [1],growth (E. coli TESEC Mtb Alr [2]; [5]),growth (E. coli TESEC Mtb Alr [2]; [6]),growth (E. coli TESEC Mtb Alr [2]; [7]),growth (E. coli TESEC Mtb Alr [2]; [8]),growth (E. coli TESEC Mtb Alr [2]; [9]),growth (E. coli TESEC Mtb Asd; [10]),growth (E. coli TESEC Mtb Asd; [11]),growth (E. coli TESEC Mtb DapB; [12]),growth (E. coli TESEC Mtb DapB; [13]),growth (E. coli TESEC Mtb Alr [3]; [14]),growth (E. coli TESEC Mtb Alr [3]; [15]),growth [4]
C=C1C[C@@H]2[C@H](CC[C@]3(C)C(=O)CC[C@@H]23)[C@@]2(C)C=CC(=O)C=C12 [Exemestane],0.113 ± 0.0025,0.1298 ± 0.0011,0.165 ± 0.0017,0.108 ± 0.0018,0.0722 ± 0.0026,0.0997 ± 0.0036,0.0993 ± 0.0088,0.147 ± 0.023,0.112 ± 0.0048,0.109 ± 0.0022,0.379 ± 0.039,0.129 ± 0.019,
CCC1=C[C@H]2CN3CCc4c([nH]c5ccccc45)[C@](C(=O)OC)(C2)[C@H]13 [Catharanthine],0.203 ± 0.0049,0.262 ± 0.012,0.259 ± 0.006,0.169 ± 0.013,0.101 ± 0.0015,0.144 ± 0.0052,0.2 ± 0.032,0.437 ± 0.016,0.167 ± 0.0065,0.1738 ± 0.0015,0.4199 ± 0.0038,0.3 ± 0.017,0.4419 ± 0.0012
CC1C=CC=CCCC=CC=CC=CC=CC(OC2OC(C)C(O)C(N)C2O)CC2OC(O)(CC(O)C(O)CCC(O)CC(O)CC(O)CC(=O)OC(C)C(C)C1O)CC(O)C2C(=O)O (stereo not given) [Nystatine],0.297 ± 0.0097,0.307 ± 0.025,0.2338 ± 0.0013,0.345 ± 0.014,0.1538 ± 0.0011,0.188 ± 0.0066,0.23 ± 0.021,0.256 ± 0.023,0.295 ± 0.013,0.269 ± 0.051,0.431 ± 0.0073,0.345 ± 0.016,
COc1ccc2c(c1)[C@]13CCCC[C@@H]1[C@H](C2)N(C)CC3 [Dextromethorphan hydrobromide monohydrate],0.1976 ± 0.0013,0.25 ± 0.005,0.255 ± 0.0068,0.2 ± 0.027,0.154 ± 0.0044,0.142 ± 0.002,0.168 ± 0.015,0.29 ± 0.045,0.17 ± 0.015,0.232 ± 0.031,0.42 ± 0.006,0.355 ± 0.015,0.469 ± 0.03
NCCc1c[nH]c2ccc(O)cc12 [Serotonin hydrochloride],0.231 ± 0.013,0.297 ± 0.011,0.269 ± 0.0069,0.198 ± 0.036,0.201 ± 0.0049,0.145 ± 0.0029,0.361 ± 0.022,0.405 ± 0.091,0.209 ± 0.011,0.237 ± 0.0078,0.407 ± 0.02,0.338 ± 0.054,
CC(Cc1ccc(O)cc1)NCC(O)c1cc(O)cc(O)c1 (stereo not given) [Fenoterol hydrobromide],0.241 ± 0.0046,0.283 ± 0.02,0.266 ± 0.0076,0.184 ± 0.0055,0.19 ± 0.0033,0.143 ± 0.0091,0.298 ± 0.046,0.419 ± 0.025,0.201 ± 0.017,0.235 ± 0.05,0.406 ± 0.011,0.344 ± 0.0099,
COc1ccc(C(=O)N2CCCC2=O)cc1 [Aniracetam],0.25 ± 0.0051,0.3088 ± 0.0018,0.246 ± 0.01,0.236 ± 0.021,0.172 ± 0.0084,0.167 ± 0.0026,0.235 ± 0.057,0.309 ± 0.058,0.214 ± 0.0098,0.246 ± 0.011,0.405 ± 0.011,0.343 ± 0.012,
NC(=O)C[S+]([O-])C(c1ccccc1)c1ccccc1 (stereo not given) [Modafinil],0.246 ± 0.0057,0.295 ± 0.0039,0.255 ± 0.015,0.246 ± 0.021,0.192 ± 0.0097,0.148 ± 0.0039,0.348 ± 0.097,0.434 ± 0.039,0.191 ± 0.013,0.199 ± 0.017,0.406 ± 0.0054,0.346 ± 0.021,0.634 ± 0.016
CN1C[C@H](C(=O)N[C@]2(C)O[C@@]3(O)[C@@H]4CCCN4C(=O)[C@H](Cc4ccccc4)N3C2=O)C[C@@H]2c3cccc4[nH]cc(c34)C[C@H]21 [Dihydroergotamine tartrate],0.0782 ± 0.0015,0.0712 ± 0.0052,0.0692 ± 0.001,0.0715 ± 0.0021,0.0579 ± 0.0025,0.082 ± 0.0022,0.116 ± 0.013,0.123 ± 0.0052,0.119 ± 0.018,0.161 ± 0.014,0.282 ± 0.043,0.0688 ± 0.0007,0.1077 ± 0.001
CCOC(=O)c1cncn1[C@H](C)c1ccccc1 [Etomidate],0.202 ± 0.0032,0.244 ± 0.0088,0.275 ± 0.013,0.214 ± 0.03,0.181 ± 0.01,0.14 ± 0.0078,0.43 ± 0.029,0.378 ± 0.076,0.225 ± 0.019,0.228 ± 0.013,0.41 ± 0.0073,0.341 ± 0.0035,0.397 ± 0.013
CCCN1C[C@H](CSC)C[C@@H]2c3cccc4[nH]cc(c34)C[C@H]21 [Pergolide mesylate],0.2 ± 0.0044,0.254 ± 0.014,0.252 ± 0.0036,0.185 ± 0.0061,0.161 ± 0.0045,0.156 ± 0.0071,0.314 ± 0.05,0.425 ± 0.015,0.2 ± 0.027,0.234 ± 0.049,0.426 ± 0.018,0.345 ± 0.019,
CN1C(=O)CCS(=O)(=O)C1c1ccc(Cl)cc1 (stereo not given) [Chlormezanone],0.244 ± 0.0034,0.298 ± 0.018,0.256 ± 0.0031,0.256 ± 0.012,0.188 ± 0.013,0.146 ± 0.005,0.328 ± 0.08,0.407 ± 0.066,0.193 ± 0.0088,0.207 ± 0.011,0.408 ± 0.011,0.367 ± 0.0068,0.615 ± 0.1
CC(C)(C)NCC(O)c1ccccc1Cl (stereo not given) [Tulobuterol],0.22 ± 0.005,0.272 ± 0.0075,0.273 ± 0.0098,0.174 ± 0.013,0.203 ± 0.0095,0.1357 ± 0.00093,0.246 ± 0.067,0.296 ± 0.019,0.181 ± 0.017,0.21 ± 0.016,0.409 ± 0.0083,0.341 ± 0.018,
C[C@@H]1CC[C@H]2[C@@H](C)C(=O)O[C@@H]3O[C@@]4(C)CC[C@@H]1[C@]32OO4 [Artemisinin],0.125 ± 0.01,0.121 ± 0.0046,0.194 ± 0.0057,0.142 ± 0.013,0.109 ± 0.0053,0.135 ± 0.0031,0.219 ± 0.025,0.216 ± 0.042,0.179 ± 0.012,0.191 ± 0.0069,0.348 ± 0.0058,0.135 ± 0.025,0.33 ± 0.0069
CN1[C@@H]2CC[C@H]1C[C@@H](OC(=O)C(CO)c1ccccc1)C2 (stereo not given in full) [Atropine sulfate monohydrate],0.234 ± 0.0026,0.299 ± 0.0088,0.25 ± 0.0043,0.253 ± 0.012,0.182 ± 0.0059,0.149 ± 0.011,0.339 ± 0.053,0.421 ± 0.081,0.199 ± 0.015,0.247 ± 0.019,0.41 ± 0.019,0.357 ± 0.014,
CCC1(c2cccc(O)c2)CCCCN(C)C1 (stereo not given) [Meptazinol hydrochloride],0.2565 ± 0.0013,0.3214 ± 0.0014,0.3 ± 0.0084,0.192 ± 0.015,0.203 ± 0.018,0.139 ± 0.0077,0.176 ± 0.04,0.41 ± 0.095,0.215 ± 0.026,0.217 ± 0.024,0.411 ± 0.014,0.323 ± 0.023,0.643 ± 0.03
